The values that follow come from ChEMBL document CHEMBL3988442, “University of Dundee, Small-Polar-MMV Screening Library” (2021).

Holding throughout (set-up): scale not given: direction of the effect not stated beside the values
The target of assay [1] is Protein translocase subunit SecA (Escherichia coli (strain K12)) (UniProt P10408). The assay is described as follows: Assay to Identify E. coli SecA ATPase Inhibitors. It is filed as functional. The following applies: 30 µM.
Assay [2] has as its target T1, Ubiquitin-activating enzyme e1, putative (Leishmania donovani (strain BPK282A1)) (UniProt E9BSI1).
T1 sequence (whole entry): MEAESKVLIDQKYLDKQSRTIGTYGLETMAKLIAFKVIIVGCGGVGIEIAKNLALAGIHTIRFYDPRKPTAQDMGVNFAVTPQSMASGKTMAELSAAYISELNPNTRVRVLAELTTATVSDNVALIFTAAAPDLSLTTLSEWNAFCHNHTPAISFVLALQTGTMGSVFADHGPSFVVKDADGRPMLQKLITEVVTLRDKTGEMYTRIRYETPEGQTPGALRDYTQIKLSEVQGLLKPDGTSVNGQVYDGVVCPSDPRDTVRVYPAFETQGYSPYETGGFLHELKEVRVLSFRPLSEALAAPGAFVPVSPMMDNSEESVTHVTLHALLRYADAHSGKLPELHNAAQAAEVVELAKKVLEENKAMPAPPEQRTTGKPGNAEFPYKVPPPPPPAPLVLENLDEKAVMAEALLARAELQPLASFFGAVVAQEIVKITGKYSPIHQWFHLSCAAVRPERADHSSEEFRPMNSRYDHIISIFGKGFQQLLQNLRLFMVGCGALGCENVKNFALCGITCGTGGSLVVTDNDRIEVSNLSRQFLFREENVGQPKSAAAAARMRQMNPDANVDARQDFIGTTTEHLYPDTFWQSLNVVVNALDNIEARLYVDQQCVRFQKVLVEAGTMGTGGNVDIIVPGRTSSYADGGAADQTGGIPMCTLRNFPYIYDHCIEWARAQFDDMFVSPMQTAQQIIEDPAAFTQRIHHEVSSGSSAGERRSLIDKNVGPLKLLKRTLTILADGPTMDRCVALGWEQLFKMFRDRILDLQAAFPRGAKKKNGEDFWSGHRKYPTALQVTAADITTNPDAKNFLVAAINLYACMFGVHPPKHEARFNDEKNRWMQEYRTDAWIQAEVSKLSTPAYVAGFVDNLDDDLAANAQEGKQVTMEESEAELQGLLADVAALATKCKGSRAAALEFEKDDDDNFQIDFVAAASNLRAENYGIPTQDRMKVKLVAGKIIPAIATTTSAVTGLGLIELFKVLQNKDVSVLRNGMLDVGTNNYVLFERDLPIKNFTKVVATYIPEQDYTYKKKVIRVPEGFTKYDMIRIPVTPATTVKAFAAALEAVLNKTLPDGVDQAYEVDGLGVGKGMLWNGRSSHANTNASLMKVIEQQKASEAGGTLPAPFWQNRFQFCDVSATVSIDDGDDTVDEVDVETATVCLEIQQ
The assay is described as follows: Leishmania donovani Ubiquitin Activating Enzyme (LdE1). It is filed as functional. The following applies: 30 µM.

Assay [3] deals with AMP-activated protein kinase, AMPK (Homo sapiens) (UniProt P54646+O43741+P54619+Q9UGJ0+Q9Y478+Q13131+Q9UGI9). The assay is described as follows: AMP-dependent Kinase enzyme assay. An in vitro enzyme assay that detects ADP turnover that is directly proportional to AMPK activity. This uses naive AMPK that is activated during the assay with MK-8722. It is filed as functional. The following applies: 30 µM.

For assay [4], the target named is Sialic acid-binding Ig-like lectin 9 (Homo sapiens) (UniProt Q9Y336). The assay is described as follows: Hs-Siglec9 ALPHAscreen SOP 20170721. The settings on record: 10 µM.
Assay [5] concerns Trypanosoma cruzi. The assay is described as follows: Trypanosoma cruzi phosphomannomutase and mannose-1-phosphate guanylyltransferase assay. It is filed as functional. The following applies: 10 µM.
Assay [6] addresses T2, Arginase-2, mitochondrial (Homo sapiens) (UniProt P78540).
T2 sequence (whole entry): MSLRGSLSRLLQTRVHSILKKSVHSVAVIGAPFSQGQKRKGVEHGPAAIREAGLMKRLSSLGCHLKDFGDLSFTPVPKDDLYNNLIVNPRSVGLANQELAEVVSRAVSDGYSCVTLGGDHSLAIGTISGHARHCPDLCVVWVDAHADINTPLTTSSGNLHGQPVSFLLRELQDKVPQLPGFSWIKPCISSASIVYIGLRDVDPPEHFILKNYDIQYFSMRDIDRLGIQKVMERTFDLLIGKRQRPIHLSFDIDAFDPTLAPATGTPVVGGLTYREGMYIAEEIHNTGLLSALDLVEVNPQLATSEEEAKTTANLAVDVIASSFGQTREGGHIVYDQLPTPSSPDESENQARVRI
The assay is described as follows: in vitro enzyme assay to detect the production of urea directly proportional to the activity of Arginase II. Further: in the data most compounds retested in dose-response had high values. It is filed as functional. The following applies: 33.3 µM.

The target in assay [7] is T3, Proteasome subunit beta (Trypanosoma cruzi) (UniProt O96673).
T3 sequence (whole entry): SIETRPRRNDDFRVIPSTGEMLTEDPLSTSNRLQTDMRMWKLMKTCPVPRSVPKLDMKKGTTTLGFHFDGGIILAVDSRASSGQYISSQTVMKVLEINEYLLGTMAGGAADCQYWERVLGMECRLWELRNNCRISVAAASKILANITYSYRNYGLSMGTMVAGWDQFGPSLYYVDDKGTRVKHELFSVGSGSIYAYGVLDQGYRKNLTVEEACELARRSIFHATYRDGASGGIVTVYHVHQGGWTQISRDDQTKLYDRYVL
In words: Trypanosoma cruzi proteasome chymotrypsin-like activity (TcProtChymo) assay. Further: in the data most compounds retested in dose-response had high values. It is filed as functional. The following applies: 9.37 µM.

For assay [8], the species on record is Homo sapiens. In words: To identify inhibition of the IFN signalling (Jak-Stat) pathway via expression of an eGFP reporter gene under the control of an IFN-stimulated response element (ISRE) containing MxA promoter. It is filed as functional. The settings on record: 30 µM.
The target of assay [9] is T4, Tyrosyl-tRNA synthetase, putative (Trypanosoma cruzi (strain CL Brener)) (UniProt Q4DSP6).
T4 sequence (whole entry): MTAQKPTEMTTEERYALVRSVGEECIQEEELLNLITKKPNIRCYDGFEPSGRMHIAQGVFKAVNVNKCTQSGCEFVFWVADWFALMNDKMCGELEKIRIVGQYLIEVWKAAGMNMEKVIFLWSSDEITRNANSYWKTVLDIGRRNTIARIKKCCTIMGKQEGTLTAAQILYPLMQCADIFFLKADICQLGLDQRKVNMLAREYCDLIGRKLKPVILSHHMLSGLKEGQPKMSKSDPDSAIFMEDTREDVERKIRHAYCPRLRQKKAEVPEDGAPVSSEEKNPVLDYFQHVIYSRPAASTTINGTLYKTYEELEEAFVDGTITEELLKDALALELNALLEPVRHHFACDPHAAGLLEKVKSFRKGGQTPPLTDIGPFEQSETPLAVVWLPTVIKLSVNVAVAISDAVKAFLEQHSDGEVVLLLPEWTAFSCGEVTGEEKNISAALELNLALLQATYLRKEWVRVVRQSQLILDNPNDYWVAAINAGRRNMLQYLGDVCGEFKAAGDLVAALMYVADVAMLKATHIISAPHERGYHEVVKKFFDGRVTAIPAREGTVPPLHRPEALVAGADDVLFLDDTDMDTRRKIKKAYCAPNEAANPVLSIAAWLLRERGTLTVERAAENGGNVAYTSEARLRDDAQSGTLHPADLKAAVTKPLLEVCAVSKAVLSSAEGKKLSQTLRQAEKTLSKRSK
In words: Trypanosoma cruzi tyrosyl tRNA synthetase (TcYRS) _High Tyrosine SOP. Further: in the data most compounds retested in dose-response had high values. It is filed as functional. The settings on record: 30 µM.

Assay [10] addresses T4, Tyrosyl-tRNA synthetase, putative (Trypanosoma cruzi (strain CL Brener)). In words: Trypanosoma cruzi tyrosyl tRNA synthetase (TcYRS) SOP. The following applies: 30 µM. It is filed as functional.
Assay [11] deals with Chromo domain-containing protein 1 (Saccharomyces cerevisiae (strain ATCC 204508 / S288c) (Baker's yeast)) (UniProt P32657). The assay is described as follows: ScCHD-1 Enzyme Inhibition Assay. Further: in the data most compounds retested in dose-response had high values. It is filed as functional. The settings on record: 30 µM.

For part of these data: Measured potencies and affinities stand elsewhere.

Sequence of Chromo domain-containing protein 1 (Saccharomyces cerevisiae (strain ATCC 204508 / S288c) (Baker's yeast)) (P32657 whole entry, the tested form may be a part): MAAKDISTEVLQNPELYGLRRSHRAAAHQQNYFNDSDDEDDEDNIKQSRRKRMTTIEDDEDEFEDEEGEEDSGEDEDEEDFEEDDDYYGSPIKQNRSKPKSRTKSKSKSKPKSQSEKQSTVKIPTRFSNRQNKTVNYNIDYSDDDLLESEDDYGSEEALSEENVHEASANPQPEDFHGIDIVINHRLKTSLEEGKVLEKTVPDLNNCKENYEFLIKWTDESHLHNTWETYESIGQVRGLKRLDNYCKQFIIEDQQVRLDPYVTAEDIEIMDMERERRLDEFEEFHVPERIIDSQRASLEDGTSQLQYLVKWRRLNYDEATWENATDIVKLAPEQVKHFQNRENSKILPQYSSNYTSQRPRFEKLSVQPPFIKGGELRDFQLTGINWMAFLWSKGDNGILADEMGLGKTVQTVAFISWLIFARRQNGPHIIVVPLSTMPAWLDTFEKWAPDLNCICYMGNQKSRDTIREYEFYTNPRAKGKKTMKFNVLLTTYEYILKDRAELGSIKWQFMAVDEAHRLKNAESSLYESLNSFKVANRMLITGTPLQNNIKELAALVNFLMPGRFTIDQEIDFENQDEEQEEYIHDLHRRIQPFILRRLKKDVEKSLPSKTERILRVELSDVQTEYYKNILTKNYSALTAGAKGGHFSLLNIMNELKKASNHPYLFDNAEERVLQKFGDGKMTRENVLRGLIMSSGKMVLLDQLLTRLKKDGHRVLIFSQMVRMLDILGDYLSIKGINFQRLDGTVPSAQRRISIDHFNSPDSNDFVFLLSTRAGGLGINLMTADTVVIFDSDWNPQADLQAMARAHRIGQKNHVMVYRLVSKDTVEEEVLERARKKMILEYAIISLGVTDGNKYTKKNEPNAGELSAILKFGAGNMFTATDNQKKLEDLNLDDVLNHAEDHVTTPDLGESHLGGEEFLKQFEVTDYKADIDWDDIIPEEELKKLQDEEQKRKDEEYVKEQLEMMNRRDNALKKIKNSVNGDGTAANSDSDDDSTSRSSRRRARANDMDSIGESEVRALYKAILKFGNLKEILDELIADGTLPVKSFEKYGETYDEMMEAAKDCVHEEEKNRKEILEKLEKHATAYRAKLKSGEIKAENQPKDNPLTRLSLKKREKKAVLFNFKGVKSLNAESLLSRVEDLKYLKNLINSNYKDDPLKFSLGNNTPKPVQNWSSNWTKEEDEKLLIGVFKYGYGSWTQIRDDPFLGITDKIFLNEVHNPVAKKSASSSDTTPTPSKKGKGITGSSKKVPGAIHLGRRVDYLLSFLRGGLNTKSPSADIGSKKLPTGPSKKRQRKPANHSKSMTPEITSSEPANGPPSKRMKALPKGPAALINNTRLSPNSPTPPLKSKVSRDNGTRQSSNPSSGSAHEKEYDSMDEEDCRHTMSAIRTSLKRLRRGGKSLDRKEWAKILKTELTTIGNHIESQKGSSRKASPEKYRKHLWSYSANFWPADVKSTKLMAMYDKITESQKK
Sequence of Sialic acid-binding Ig-like lectin 9 (Homo sapiens) (Q9Y336 whole entry): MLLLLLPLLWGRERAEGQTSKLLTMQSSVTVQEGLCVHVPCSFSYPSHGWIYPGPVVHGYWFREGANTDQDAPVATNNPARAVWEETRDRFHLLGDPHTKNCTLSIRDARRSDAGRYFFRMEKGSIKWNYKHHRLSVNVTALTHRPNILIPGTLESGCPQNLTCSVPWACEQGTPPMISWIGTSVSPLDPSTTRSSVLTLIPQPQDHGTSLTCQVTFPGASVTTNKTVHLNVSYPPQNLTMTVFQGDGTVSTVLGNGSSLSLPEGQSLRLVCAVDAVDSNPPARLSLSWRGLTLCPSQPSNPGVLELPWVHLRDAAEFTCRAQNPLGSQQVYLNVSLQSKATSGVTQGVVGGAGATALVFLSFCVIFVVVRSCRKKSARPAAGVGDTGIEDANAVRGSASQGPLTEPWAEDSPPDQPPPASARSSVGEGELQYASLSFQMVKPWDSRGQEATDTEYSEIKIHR
Sequence of Protein translocase subunit SecA (Escherichia coli (strain K12)) (P10408 whole entry): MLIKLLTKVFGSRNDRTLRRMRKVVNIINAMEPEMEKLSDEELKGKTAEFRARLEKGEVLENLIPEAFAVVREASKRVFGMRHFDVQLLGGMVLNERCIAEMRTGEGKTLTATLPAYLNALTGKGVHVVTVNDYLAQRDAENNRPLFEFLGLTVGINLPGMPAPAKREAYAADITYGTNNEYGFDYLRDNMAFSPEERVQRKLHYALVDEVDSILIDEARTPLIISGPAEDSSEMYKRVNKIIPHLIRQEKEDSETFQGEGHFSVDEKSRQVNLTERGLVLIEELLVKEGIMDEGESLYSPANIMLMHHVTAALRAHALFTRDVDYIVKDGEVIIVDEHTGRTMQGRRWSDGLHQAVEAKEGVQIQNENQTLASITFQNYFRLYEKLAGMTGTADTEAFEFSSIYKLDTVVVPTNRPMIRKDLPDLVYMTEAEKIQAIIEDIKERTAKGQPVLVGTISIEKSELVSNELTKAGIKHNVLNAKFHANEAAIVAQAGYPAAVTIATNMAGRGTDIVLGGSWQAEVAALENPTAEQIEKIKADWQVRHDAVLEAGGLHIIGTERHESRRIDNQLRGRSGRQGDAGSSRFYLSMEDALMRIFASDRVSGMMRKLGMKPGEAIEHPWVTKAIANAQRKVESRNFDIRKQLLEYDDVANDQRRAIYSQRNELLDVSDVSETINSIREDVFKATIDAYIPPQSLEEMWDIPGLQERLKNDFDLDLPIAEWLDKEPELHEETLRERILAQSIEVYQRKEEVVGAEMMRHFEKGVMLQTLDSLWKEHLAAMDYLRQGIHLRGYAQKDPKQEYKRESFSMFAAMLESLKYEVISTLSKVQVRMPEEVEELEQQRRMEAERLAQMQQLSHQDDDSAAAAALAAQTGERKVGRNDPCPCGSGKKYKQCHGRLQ

Turning to `CCN(C)c1ncnc2c1CCN(C(=O)N1CCCC1)CC2`, the Percent Effect in assay [1] was 1.86%; in assay [2], 10.7%; in assay [3], -0.0235%; in assay [4], 0.87%; in [5], -8.88%; in assay [6], -54.7%. The Percent Effect in assay [7] is 17.6%; in assay [8] it was -9.36%; in assay [9], 4.17%; in assay [10] it was 15%; in [11], -5.04%.

`CCc1nc(CN2CCCN(c3nccs3)CC2)no1`: the Percent Effect in [1] is -2.88%; in assay [2], 15.6%; in [3] it was -3.3%; in [4] it was -7.59%; in assay [5], -3.93%; in assay [6] it was 1.78%. In addition, the Percent Effect is 12.5% in [7]; 26.3% in [8]; 3.88% in assay [9]; 9.76% in [10]; -8.02% in assay [11].

For `CC(C)COC(C)C(=O)NCc1ccc(OC(C)C)nc1` (centres undefined), the Percent Effect in assay [1] was -1.41%; in assay [2], 15.6%; in assay [3], -0.374%; in [4], 1.85%; in [5], 2.84%; in assay [6], 1.9%. The Percent Effect was 11.1% in assay [7]; -12.7% in assay [8]; 8.57% in assay [9]; 25.9% in [10]; -24.5% in assay [11].

With `Cc1cc(CN2CCN(C(=O)c3sccc3C(C)C)CC2)no1`, the Percent Effect in [1] was -1.68%; in [2] it was 2.6%; in assay [3], 4.01%; in assay [4], 0.935%; in [5] it was 4.41%; in [6] it was 4.84%. Besides, the Percent Effect in assay [7] is 1.86%; in [8], 5.54%; in assay [9] it was 2.86%; in assay [10], 7.06%; in assay [11], -3.8%.

Regarding `CN(C)c1ncccc1CNC(=O)N1CCCC1CN1CCCCC1` (centres undefined), the Percent Effect in assay [1] was -3.1%; in assay [2] it was 23.4%; in [3] it was -3.23%; in assay [4], 0.716%; in [5] it was -2.25%; in assay [6], -0.356%. Moreover, the Percent Effect in assay [7] is 9.63%; in assay [8], 3.33%; in assay [9], 7.77%; in assay [10], 14.6%; in [11] it was -9.2%.

Turning to `CN1CCOC(CN(C(=O)Cc2ccccc2F)c2nccs2)C1` (centres undefined), the Percent Effect in assay [1] was -1.47%; in assay [2], 0%; in assay [3], -3.71%; in [4], 11.3%; in assay [5], 8.82%; in assay [6] it was -2.03%. Further, the Percent Effect is -0.539% in assay [7]; 1.86% in assay [8]; 1.98% in assay [9]; 6.1% in assay [10]; 5.97% in [11].

For the compound `Cc1nc(N2CCOCC2)nc2c1CCN(Cc1cccnc1)CC2`, the Percent Effect in assay [1] was -2.77%; in [2], 0%; in assay [3], 0.954%; in [4], 7.94%; in assay [5] it was -3.28%; in assay [6] it was -56.8%. Besides, the Percent Effect was 3.08% in [7]; -25.6% in assay [8]; 7.29% in [9]; -2.5% in [10]; -17.8% in assay [11].

For the compound `CCn1ccnc1CN1CCOC(CNc2cccnn2)C1` (centres undefined), the Percent Effect was -0.964% in assay [1]; 18.2% in assay [2]; -6.06% in assay [3]; 5.48% in assay [4]; 1.5% in [5]; 2.85% in [6]. The Percent Effect in [7] is 16.4%; in assay [8] it was 17.5%; in [9], 4.85%; in assay [10] it was 19.5%; in [11], -8.74%.

On to `COCc1nc(C(=O)N2CCCC2c2c(C)nn(C)c2C)cs1` (centres undefined), for which the Percent Effect in assay [1] is -0.948%; in assay [2] it was -3.8%; in assay [3], 3.43%; in assay [4] it was 1.97%; in assay [5], -1.33%; in assay [6], 0.645%. Besides, the Percent Effect is -0.172% in assay [7]; 12% in assay [8]; 3.12% in assay [9]; 5.06% in assay [10]; 2.98% in [11].
